± gives the standard deviation of the averaged measurements. Over roughly 33,000 sequences, “E-score (rank enrichment, -0.5 to 0.5)” has its median near -0.0028; the highest 2% begin near 0.23. What follows is part of a selection rich in the highest values, with near analogues and random picks from the rest.
Tested on: 2Sb-muMax20 (muMax20 with two 1,3-bis(methyl)benzene Cys staples, A13C/A17C and Q88C/A92C, C-terminal Lys)
Assay: PBM 8-mer E-score (E-score (rank enrichment, -0.5 to 0.5)); higher = stronger preferential binding
Experimental: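 Protein binding microarray (universal PBM chip covering all 10-mers in fixed probe flanks) with chemically synthesized human Max(13-93) bHLH-LZ analogs (not full-length Max) bearing noncanonical residues (hArg, Tha, Aib, Nle at 65) and aromatic Cys staples. Read-out per 8-mer (and its reverse complement): E-score (rank-based enrichment, -0.5 to 0.5) and Z-score of median probe intensity.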

Question: GCGGCGAC was tested. Which “PBM 8-mer E-score” value did it give?
Answer: Its value is -0.148 ± 0.0016.

Question: With AATACGAG as the sequence, how does the “PBM 8-mer E-score” value read?
Answer: The value was 0.239 ± 0.016.

Question: Which “PBM 8-mer E-score” value does the source give for GCCACTCC here?
Answer: Its value is -0.166 ± 0.023.

Question: For GATATGAA, which “PBM 8-mer E-score” value is on record?
Answer: The value was 0.103 ± 0.013.

Question: For GGTCAATA, which “PBM 8-mer E-score” value is on record?
Answer: Its value is 0.238 ± 0.015.

Question: How did the “PBM 8-mer E-score” value turn out when CAACACCC was run?
Answer: Its value is 0.252 ± 0.0077.

Question: Which “PBM 8-mer E-score” value does the source give for AGTGGCTA here?
Answer: Its value is -0.0163 ± 0.084.

Question: Which “PBM 8-mer E-score” value does the source give for ACATTTTA here?
Answer: Its value is 0.242 ± 0.054.

Question: For ATCTTAAA, which “PBM 8-mer E-score” value is on record?
Answer: Its value is 0.0723 ± 0.05.

Question: Which “PBM 8-mer E-score” value does the source give for AGCGATCG here?
Answer: The value was 0.235 ± 0.0084.

Question: Which “PBM 8-mer E-score” value does the source give for CACCCCTC here?
Answer: The value was 0.278 ± 0.026.

Question: How did the “PBM 8-mer E-score” value turn out when GACAAGTC was run?
Answer: The value was -0.141 ± 0.038.

Question: AGGCGCTA was tested. Which “PBM 8-mer E-score” value did it give?
Answer: The value was -0.116 ± 0.03.

Question: For AATACGTC, which “PBM 8-mer E-score” value is on record?
Answer: The value was 0.0547 ± 0.024.

Question: How did the “PBM 8-mer E-score” value turn out when ATTAATAA was run?
Answer: Its value is 0.177 ± 0.038.

Question: AGCGTGGC was tested. Which “PBM 8-mer E-score” value did it give?
Answer: Its value is -0.119 ± 0.04.

Question: How did the “PBM 8-mer E-score” value turn out when AATTGCTG was run?
Answer: Its value is 0.0578 ± 0.078.

Question: CCGATAGG was tested. Which “PBM 8-mer E-score” value did it give?
Answer: Its value is -0.0782 ± 0.013.

Question: CGCCCCGC was tested. Which “PBM 8-mer E-score” value did it give?
Answer: Its value is 0.072 ± 0.059.

Question: How did the “PBM 8-mer E-score” value turn out when GCATAACA was run?
Answer: The value was 0.251 ± 0.042.

Question: Which “PBM 8-mer E-score” value does the source give for CACATCGG here?
Answer: The value was -0.0961 ± 0.052.

Question: For AGTACGTG, which “PBM 8-mer E-score” value is on record?
Answer: The value was 0.0987 ± 0.039.

Question: For AATTGGGT, which “PBM 8-mer E-score” value is on record?
Answer: The value was 0.2396 ± 0.0021.

Question: With ACGTACGT as the sequence, how does the “PBM 8-mer E-score” value read?
Answer: Its value is 0.0796 ± 0.0024.

Question: How did the “PBM 8-mer E-score” value turn out when TAATTGCA was run?
Answer: The value was 0.178 ± 0.022.

Question: How did the “PBM 8-mer E-score” value turn out when TAACGTTA was run?
Answer: Its value is 0.0083 ± 0.027.

Question: CTTCAGAC was tested. Which “PBM 8-mer E-score” value did it give?
Answer: Its value is -0.147 ± 0.0041.

Question: GATAACCA was tested. Which “PBM 8-mer E-score” value did it give?
Answer: The value was 0.25 ± 0.0028.

Question: How did the “PBM 8-mer E-score” value turn out when GCGCGGGA was run?
Answer: Its value is -0.038 ± 0.036.

Question: Which “PBM 8-mer E-score” value does the source give for GAAGTTGC here?
Answer: The value was -0.202 ± 0.021.

Question: How did the “PBM 8-mer E-score” value turn out when ATTTGAGA was run?
Answer: The value was 0.152 ± 0.034.

Question: How did the “PBM 8-mer E-score” value turn out when CGGCAAAG was run?
Answer: Its value is -0.127 ± 0.016.

Question: Which “PBM 8-mer E-score” value does the source give for AATGGTAT here?
Answer: The value was 0.157 ± 0.044.

Question: How did the “PBM 8-mer E-score” value turn out when AGCATTAA was run?
Answer: The value was 0.245 ± 0.037.

Question: Which “PBM 8-mer E-score” value does the source give for GGACTCAA here?
Answer: Its value is -0.0969 ± 0.07.

Question: Which “PBM 8-mer E-score” value does the source give for CTATCCCC here?
Answer: Its value is 0.121 ± 0.0091.

Question: For CACGTGTA, which “PBM 8-mer E-score” value is on record?
Answer: The value was 0.3871 ± 0.0038.

Question: Which “PBM 8-mer E-score” value does the source give for GCAGCACC here?
Answer: The value was -0.116 ± 0.057.

Question: How did the “PBM 8-mer E-score” value turn out when ACACGTGA was run?
Answer: The value was 0.3874 ± 0.0005.

Question: AGTCGCCC was tested. Which “PBM 8-mer E-score” value did it give?
Answer: The value was -0.0113 ± 0.15.

Question: With ATCCCCCC as the sequence, how does the “PBM 8-mer E-score” value read?
Answer: The value was -0.321 ± 0.063.

Question: With CAGTATCC as the sequence, how does the “PBM 8-mer E-score” value read?
Answer: The value was 0.0515 ± 0.025.

Question: For AAGACACG, which “PBM 8-mer E-score” value is on record?
Answer: Its value is 0.23 ± 0.029.

Question: For ACGCCCCC, which “PBM 8-mer E-score” value is on record?
Answer: The value was -0.18 ± 0.1.

Question: Which “PBM 8-mer E-score” value does the source give for ACATACAC here?
Answer: The value was 0.127 ± 0.016.

Question: With CTAGGGGA as the sequence, how does the “PBM 8-mer E-score” value read?
Answer: The value was 0.117 ± 0.028.

Question: Which “PBM 8-mer E-score” value does the source give for AGCGCCTG here?
Answer: Its value is -0.212 ± 0.01.

Question: For ACGTGTAC, which “PBM 8-mer E-score” value is on record?
Answer: The value was 0.147 ± 0.019.

Question: With AAAGCAAC as the sequence, how does the “PBM 8-mer E-score” value read?
Answer: Its value is 0.0449 ± 0.04.

Question: With ATGCATAA as the sequence, how does the “PBM 8-mer E-score” value read?
Answer: The value was 0.213 ± 0.023.

Question: For ACCCCTAG, which “PBM 8-mer E-score” value is on record?
Answer: The value was 0.11 ± 0.029.

Question: How did the “PBM 8-mer E-score” value turn out when CGCGCACG was run?
Answer: The value was 0.0273 ± 0.007.

Question: How did the “PBM 8-mer E-score” value turn out when ATACAAGA was run?
Answer: Its value is -0.044 ± 0.011.

Question: With ATACAACA as the sequence, how does the “PBM 8-mer E-score” value read?
Answer: Its value is 0.239 ± 0.053.

Question: Which “PBM 8-mer E-score” value does the source give for AAGACCTA here?
Answer: Its value is 0.0674 ± 0.017.

Question: For GGGAAGGA, which “PBM 8-mer E-score” value is on record?
Answer: Its value is 0.0711 ± 0.073.

Question: With TAGTATGA as the sequence, how does the “PBM 8-mer E-score” value read?
Answer: Its value is 0.233 ± 0.017.

Question: GCGTGATA was tested. Which “PBM 8-mer E-score” value did it give?
Answer: Its value is 0.113 ± 0.028.

Question: With TACGTGAA as the sequence, how does the “PBM 8-mer E-score” value read?
Answer: Its value is 0.0248 ± 0.06.

Question: ATCGGCTG was tested. Which “PBM 8-mer E-score” value did it give?
Answer: Its value is -0.182 ± 0.06.

Question: With ATTAAGTA as the sequence, how does the “PBM 8-mer E-score” value read?
Answer: The value was 0.236 ± 0.026.

Question: For CACATACG, which “PBM 8-mer E-score” value is on record?
Answer: The value was 0.0173 ± 0.041.

Question: Which “PBM 8-mer E-score” value does the source give for TTAATCAA here?
Answer: The value was 0.0337 ± 0.0076.

Question: Which “PBM 8-mer E-score” value does the source give for GTTGGGCA here?
Answer: The value was 0.024 ± 0.041.

Question: Which “PBM 8-mer E-score” value does the source give for CCGTATGC here?
Answer: Its value is -0.07 ± 0.043.

Question: With CATGGGGA as the sequence, how does the “PBM 8-mer E-score” value read?
Answer: Its value is 0.172 ± 0.05.

Question: For ATTACAAC, which “PBM 8-mer E-score” value is on record?
Answer: The value was 0.1 ± 0.033.

Question: ATTATAAT was tested. Which “PBM 8-mer E-score” value did it give?
Answer: Its value is 0.141 ± 0.034.

Question: Which “PBM 8-mer E-score” value does the source give for AACAAAAA here?
Answer: The value was 0.0552 ± 0.028.

Question: How did the “PBM 8-mer E-score” value turn out when ACGTGATA was run?
Answer: Its value is 0.244 ± 0.05.

Question: How did the “PBM 8-mer E-score” value turn out when TCCACCCA was run?
Answer: The value was 0.0351 ± 0.068.

Question: With TCCCATAA as the sequence, how does the “PBM 8-mer E-score” value read?
Answer: The value was 0.0657 ± 0.052.

Question: With ATCTCGAC as the sequence, how does the “PBM 8-mer E-score” value read?
Answer: The value was -0.0985 ± 0.011.

Question: Which “PBM 8-mer E-score” value does the source give for GTAAGTTA here?
Answer: The value was 0.0157 ± 0.033.

Question: For TGCATTAA, which “PBM 8-mer E-score” value is on record?
Answer: The value was 0.267 ± 0.01.

Question: For TCGAAGAA, which “PBM 8-mer E-score” value is on record?
Answer: Its value is 0.0801 ± 0.041.

Question: For ATCTTAAC, which “PBM 8-mer E-score” value is on record?
Answer: The value was 0.0878 ± 0.048.

Question: For CAATGAGC, which “PBM 8-mer E-score” value is on record?
Answer: Its value is -0.0934 ± 0.018.

Question: How did the “PBM 8-mer E-score” value turn out when CTATATCC was run?
Answer: Its value is 0.217 ± 0.014.

Question: For CCACAACA, which “PBM 8-mer E-score” value is on record?
Answer: The value was 0.0344 ± 0.024.

Question: How did the “PBM 8-mer E-score” value turn out when ATATATGG was run?
Answer: The value was 0.279 ± 0.025.

Question: With ACTCCCCC as the sequence, how does the “PBM 8-mer E-score” value read?
Answer: The value was -0.192 ± 0.053.

Question: With CTATTAGA as the sequence, how does the “PBM 8-mer E-score” value read?
Answer: The value was -0.0815 ± 0.044.

Question: How did the “PBM 8-mer E-score” value turn out when ACATGAAA was run?
Answer: The value was 0.0717 ± 0.024.

Question: ATATAACA was tested. Which “PBM 8-mer E-score” value did it give?
Answer: The value was 0.126 ± 0.0091.

Question: With TAGCAATA as the sequence, how does the “PBM 8-mer E-score” value read?
Answer: Its value is -0.02 ± 0.012.

Question: Which “PBM 8-mer E-score” value does the source give for GGGAATCA here?
Answer: Its value is -0.0266 ± 0.031.

Question: CCGATAGC was tested. Which “PBM 8-mer E-score” value did it give?
Answer: The value was -0.195 ± 0.0074.

Question: For TCACTGAA, which “PBM 8-mer E-score” value is on record?
Answer: Its value is 0.0386 ± 0.03.

Question: For GAAGTTTA, which “PBM 8-mer E-score” value is on record?
Answer: The value was -0.0783 ± 0.12.

Question: How did the “PBM 8-mer E-score” value turn out when CAATGGGA was run?
Answer: The value was 0.0389 ± 0.029.

Question: CCATCTTC was tested. Which “PBM 8-mer E-score” value did it give?
Answer: The value was 0.0281 ± 0.036.

Question: How did the “PBM 8-mer E-score” value turn out when ATAAGTAC was run?
Answer: The value was 0.236 ± 0.016.

Question: With AAGTTAAC as the sequence, how does the “PBM 8-mer E-score” value read?
Answer: The value was 0.233 ± 0.052.

Question: With CAATTCCA as the sequence, how does the “PBM 8-mer E-score” value read?
Answer: The value was 0.021 ± 0.024.

— the supplement of paper PMC12636033
